{"source": "PubChem BioAssay AID1159580", "about": "(chemical genetic matrix, 2015)", "experiment": "chemical genetic growth profiling, strain panel (AID 1159580);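 further: tested at 20 µM; growth read once vehicle control cultures reached saturation at 30 °C; 1 = growth at the plate median or of vehicle wells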", "details": "growth OD", "note": "The whole screen tested about 5,500 compounds, of which about 2,000 (36%) were called active. Roughly 18% stayed inconclusive and do not appear here. This is one part of the list. A number with no mark means an inactive call. No stated cut-off is given here; in the data, active means normalized growth mostly below about 0.91 (no sharp cut-off); inconclusive means no clear call, values can overlap the other calls; inactive means mostly above about 0.92."}
{"smiles": "COC(=O)NC(=S)Nc1ccccc1NC(=S)NC(=O)OC", "values": [{"measurement": "normalized growth", "setting": "S. cerevisiae deletion strains, locus YJR075W, strain HOC1, stronger effect = lower value", "value": 1.01}, {"measurement": "normalized growth", "setting": "S. cerevisiae deletion strains, locus YKL009W, strain mrt4, stronger effect = lower value", "value": 0.995}, {"measurement": "normalized growth", "setting": "S. cerevisiae deletion strains, locus YKL068W, stronger effect = lower value", "value": 0.996}, {"measurement": "normalized growth", "setting": "S. cerevisiae deletion strains, locus YKL085W, strain MDH1 (second series), stronger effect = lower value", "value": 1}, {"measurement": "normalized growth", "setting": "S. cerevisiae deletion strains, locus YKL085W, strain MDH1, stronger effect = lower value", "value": 1}, {"measurement": "normalized growth", "setting": "S. cerevisiae deletion strains, locus YKL160W, strain elf1, stronger effect = lower value", "value": 0.952}, {"measurement": "normalized growth", "setting": "S. cerevisiae deletion strains, locus YKL190W, strain CNB1, stronger effect = lower value", "value": 1.01}, {"measurement": "normalized growth", "setting": "S. cerevisiae deletion strains, locus YKR001C, strain vps1, stronger effect = lower value", "value": 0.991}, {"measurement": "normalized growth", "setting": "S. cerevisiae deletion strains, locus YKR026C, strain gcn3, stronger effect = lower value", "value": 0.974}, {"measurement": "normalized growth", "setting": "S. cerevisiae deletion strains, locus YKR091W, strain srl3, stronger effect = lower value", "value": 0.97}, {"measurement": "normalized growth", "setting": "S. cerevisiae deletion strains, locus YLL001W, strain dnm1, stronger effect = lower value", "value": 0.972}, {"measurement": "normalized growth", "setting": "S. cerevisiae deletion strains, locus YLL026W, stronger effect = lower value", "value": 0.981}, {"measurement": "normalized growth", "setting": "S. cerevisiae deletion strains, locus YLL041C, strain sdh2, stronger effect = lower value", "value": 0.978}, {"measurement": "normalized growth", "setting": "S. cerevisiae deletion strains, locus YLR027C, strain aat2, stronger effect = lower value", "value": 0.975}, {"measurement": "normalized growth", "setting": "S. cerevisiae deletion strains, locus YLR039C, strain RIC1, stronger effect = lower value", "value": 1.02}, {"measurement": "normalized growth", "setting": "S. cerevisiae deletion strains, locus YLR058C, strain SHM2, stronger effect = lower value", "value": 1}, {"measurement": "normalized growth", "setting": "S. cerevisiae deletion strains, locus YLR102C, strain apc9, stronger effect = lower value", "value": 1.01}, {"measurement": "normalized growth", "setting": "S. cerevisiae deletion strains, locus YLR113W, strain HOG1, stronger effect = lower value", "value": 0.983}, {"measurement": "normalized growth", "setting": "S. cerevisiae deletion strains, locus YLR221C, strain rsa3, stronger effect = lower value", "value": 0.974}, {"measurement": "normalized growth", "setting": "S. cerevisiae deletion strains, locus YLR258W, strain gsy2, stronger effect = lower value", "value": 0.985}, {"measurement": "normalized growth", "setting": "S. cerevisiae deletion strains, locus YLR262C, strain YPT6 (second series), stronger effect = lower value", "value": 0.987}, {"measurement": "normalized growth", "setting": "S. cerevisiae deletion strains, locus YLR262C, strain YPT6, stronger effect = lower value", "value": 0.989}, {"measurement": "normalized growth", "setting": "S. cerevisiae deletion strains, locus YLR268W, strain sec22, stronger effect = lower value", "value": 1.07}, {"measurement": "normalized growth", "setting": "S. cerevisiae deletion strains, locus YLR320W, strain mms22, stronger effect = lower value", "value": "0.856 (active)"}, {"measurement": "normalized growth", "setting": "S. cerevisiae deletion strains, locus YLR330W, strain CHS5, stronger effect = lower value", "value": 1}, {"measurement": "normalized growth", "setting": "S. cerevisiae deletion strains, locus YLR342W, strain FKS1 (second series), stronger effect = lower value", "value": 0.988}, {"measurement": "normalized growth", "setting": "S. cerevisiae deletion strains, locus YLR342W, strain FKS1, stronger effect = lower value", "value": 0.97}, {"measurement": "normalized growth", "setting": "S. cerevisiae deletion strains, locus YLR357W, strain rsc2, stronger effect = lower value", "value": 0.92}, {"measurement": "normalized growth", "setting": "S. cerevisiae deletion strains, locus YLR370C, strain arc18, stronger effect = lower value", "value": 0.98}, {"measurement": "normalized growth", "setting": "S. cerevisiae deletion strains, locus YLR371W, strain rom2, stronger effect = lower value", "value": 1.02}, {"measurement": "normalized growth", "setting": "S. cerevisiae deletion strains, locus YLR384C, strain iki3, stronger effect = lower value", "value": 0.964}, {"measurement": "normalized growth", "setting": "S. cerevisiae deletion strains, locus YLR418C, strain cdc73, stronger effect = lower value", "value": 0.972}, {"measurement": "normalized growth", "setting": "S. cerevisiae deletion strains, locus YML016C, strain PPZ1, stronger effect = lower value", "value": 1}, {"measurement": "normalized growth", "setting": "S. cerevisiae deletion strains, locus YML032C, strain rad52, stronger effect = lower value", "value": 1.05}, {"measurement": "normalized growth", "setting": "S. cerevisiae deletion strains, locus YML120C, strain ndi1, stronger effect = lower value", "value": 0.97}, {"measurement": "normalized growth", "setting": "S. cerevisiae deletion strains, locus YML124C, strain tub3, stronger effect = lower value", "value": 1}, {"measurement": "normalized growth", "setting": "S. cerevisiae deletion strains, locus YMR058W, strain fet3, stronger effect = lower value", "value": 0.957}, {"measurement": "normalized growth", "setting": "S. cerevisiae deletion strains, locus YMR078C, strain ctf18, stronger effect = lower value", "value": 1.02}, {"measurement": "normalized growth", "setting": "S. cerevisiae deletion strains, locus YMR125W, strain sto1, stronger effect = lower value", "value": 0.974}, {"measurement": "normalized growth", "setting": "S. cerevisiae deletion strains, locus YMR129W, stronger effect = lower value", "value": 0.98}, {"measurement": "normalized growth", "setting": "S. cerevisiae deletion strains, locus YMR205C, strain PFK2, stronger effect = lower value", "value": 0.97}, {"measurement": "normalized growth", "setting": "S. cerevisiae deletion strains, locus YMR223W, strain ubp8, stronger effect = lower value", "value": 0.978}, {"measurement": "normalized growth", "setting": "S. cerevisiae deletion strains, locus YMR231W, strain pep5, stronger effect = lower value", "value": 0.993}, {"measurement": "normalized growth", "setting": "S. cerevisiae deletion strains, locus YMR263W, strain SAP30, stronger effect = lower value", "value": 1.02}, {"measurement": "normalized growth", "setting": "S. cerevisiae deletion strains, locus YMR307W, strain GAS1, stronger effect = lower value", "value": 0.983}, {"measurement": "normalized growth", "setting": "S. cerevisiae deletion strains, locus YNL067W, strain RPL9B, stronger effect = lower value", "value": 1.02}, {"measurement": "normalized growth", "setting": "S. cerevisiae deletion strains, locus YNL071W, strain lat1, stronger effect = lower value", "value": "0.772 (active)"}, {"measurement": "normalized growth", "setting": "S. cerevisiae deletion strains, locus YNL128W, strain TEP1, stronger effect = lower value", "value": 1.01}, {"measurement": "normalized growth", "setting": "S. cerevisiae deletion strains, locus YNL153C, strain GIM3, stronger effect = lower value", "value": 0.99}, {"measurement": "normalized growth", "setting": "S. cerevisiae deletion strains, locus YNL183C, strain NPR1, stronger effect = lower value", "value": 0.902}, {"measurement": "normalized growth", "setting": "S. cerevisiae deletion strains, locus YNL209W, strain ssb2, stronger effect = lower value", "value": 1.01}, {"measurement": "normalized growth", "setting": "S. cerevisiae deletion strains, locus YNL233W, strain BNI4, stronger effect = lower value", "value": 1.03}, {"measurement": "normalized growth", "setting": "S. cerevisiae deletion strains, locus YNL248C, strain rpa49, stronger effect = lower value", "value": 0.93}, {"measurement": "normalized growth", "setting": "S. cerevisiae deletion strains, locus YNL250W, strain rad50, stronger effect = lower value", "value": 0.989}, {"measurement": "normalized growth", "setting": "S. cerevisiae deletion strains, locus YNL271C, strain bni1, stronger effect = lower value", "value": 1.01}, {"measurement": "normalized growth", "setting": "S. cerevisiae deletion strains, locus YNL298W, strain CLA4, stronger effect = lower value", "value": 0.978}, {"measurement": "normalized growth", "setting": "S. cerevisiae deletion strains, locus YNL307C, strain MCK1, stronger effect = lower value", "value": 0.986}, {"measurement": "normalized growth", "setting": "S. cerevisiae deletion strains, locus YNL322C, strain KRE1 (second series), stronger effect = lower value", "value": 0.985}, {"measurement": "normalized growth", "setting": "S. cerevisiae deletion strains, locus YNL322C, strain KRE1, stronger effect = lower value", "value": 0.998}, {"measurement": "normalized growth", "setting": "S. cerevisiae deletion strains, locus YNR049C, strain mso1, stronger effect = lower value", "value": 0.99}, {"measurement": "normalized growth", "setting": "S. cerevisiae deletion strains, locus YNR052C, strain pop2, stronger effect = lower value", "value": 1.01}, {"measurement": "normalized growth", "setting": "S. cerevisiae deletion strains, locus YOL006C, strain TOP1, stronger effect = lower value", "value": 1.09}, {"measurement": "normalized growth", "setting": "S. cerevisiae deletion strains, locus YOL012C, strain htz1", "value": 1.25}, {"measurement": "normalized growth", "setting": "S. cerevisiae deletion strains, locus YOL147C, strain pex11, stronger effect = lower value", "value": 1.01}, {"measurement": "normalized growth", "setting": "S. cerevisiae deletion strains, locus YOR001W, strain rrp6, stronger effect = lower value", "value": 0.986}, {"measurement": "normalized growth", "setting": "S. cerevisiae deletion strains, locus YOR061W, strain CKA2, stronger effect = lower value", "value": 1.01}, {"measurement": "normalized growth", "setting": "S. cerevisiae deletion strains, locus YOR069W, strain VPS5, stronger effect = lower value", "value": 1.01}, {"measurement": "normalized growth", "setting": "S. cerevisiae deletion strains, locus YOR070C, strain gyp1, stronger effect = lower value", "value": 0.985}, {"measurement": "normalized growth", "setting": "S. cerevisiae deletion strains, locus YOR080W, strain dia2, stronger effect = lower value", "value": 1.01}, {"measurement": "normalized growth", "setting": "S. cerevisiae deletion strains, locus YOR083W, strain WHI5, stronger effect = lower value", "value": 0.97}, {"measurement": "normalized growth", "setting": "S. cerevisiae deletion strains, locus YOR106W, strain vam3, stronger effect = lower value", "value": 0.887}, {"measurement": "normalized growth", "setting": "S. cerevisiae deletion strains, locus YOR136W, strain idh2, stronger effect = lower value", "value": 0.999}, {"measurement": "normalized growth", "setting": "S. cerevisiae deletion strains, locus YOR144C, strain elg1, stronger effect = lower value", "value": 1.01}, {"measurement": "normalized growth", "setting": "S. cerevisiae deletion strains, locus YOR184W, strain ser1, stronger effect = lower value", "value": 1.01}, {"measurement": "normalized growth", "setting": "S. cerevisiae deletion strains, locus YOR231W, strain MKK1, stronger effect = lower value", "value": 0.986}, {"measurement": "normalized growth", "setting": "S. cerevisiae deletion strains, locus YOR265W, strain rbl2, stronger effect = lower value", "value": 1}, {"measurement": "normalized growth", "setting": "S. cerevisiae deletion strains, locus YOR270C, strain vph1, stronger effect = lower value", "value": 0.858}, {"measurement": "normalized growth", "setting": "S. cerevisiae deletion strains, locus YOR290C, strain snf2, stronger effect = lower value", "value": 0.959}, {"measurement": "normalized growth", "setting": "S. cerevisiae deletion strains, locus YOR316C, strain cot1, stronger effect = lower value", "value": 1.01}, {"measurement": "normalized growth", "setting": "S. cerevisiae deletion strains, locus YPL051W, strain arl3, stronger effect = lower value", "value": 0.957}, {"measurement": "normalized growth", "setting": "S. cerevisiae deletion strains, locus YPL055C, strain LGE1, stronger effect = lower value", "value": 0.98}, {"measurement": "normalized growth", "setting": "S. cerevisiae deletion strains, locus YPL078C, strain atp4, stronger effect = lower value", "value": 0.989}, {"measurement": "normalized growth", "setting": "S. cerevisiae deletion strains, locus YPL106C, strain sse1, stronger effect = lower value", "value": 0.998}, {"measurement": "normalized growth", "setting": "S. cerevisiae deletion strains, locus YPL240C, strain hsp82, stronger effect = lower value", "value": 1}, {"measurement": "normalized growth", "setting": "S. cerevisiae deletion strains, locus YPL241C, strain CIN2, stronger effect = lower value", "value": 1.01}, {"measurement": "normalized growth", "setting": "S. cerevisiae deletion strains, locus YPL256C, strain CLN2, stronger effect = lower value", "value": 1.01}, {"measurement": "normalized growth", "setting": "S. cerevisiae deletion strains, locus YPR119W, strain clb2, stronger effect = lower value", "value": 1.02}, {"measurement": "normalized growth", "setting": "S. cerevisiae deletion strains, locus YPR141C, strain kar3, stronger effect = lower value", "value": 0.994}, {"measurement": "normalized growth", "setting": "S. cerevisiae deletion strains, locus YPR163C, strain tif3, stronger effect = lower value", "value": 1.03}, {"measurement": "normalized growth", "setting": "S. cerevisiae deletion strains, locus YPR167C, strain met16, stronger effect = lower value", "value": 1.01}, {"measurement": "normalized growth", "setting": "S. cerevisiae deletion strains, strain wtn01, stronger effect = lower value", "value": 1.02}, {"measurement": "normalized growth", "setting": "S. cerevisiae strains, strain wild type, stronger effect = lower value", "value": 0.996}]}
